# Results published in the supplement of paper PMC9334596.
# Where “and” joins values, the source holds several entries; their conditions need not be identical. Identical values can stand only once. Whole data set: some 5,300 compounds, median “PER2::LUC luminescence relative to vehicle control” near 0.96, cut for the highest 2% near 1.3. Only a selection was taken, and the highest values are over-represented in it overall.
# System: mPer2Luc MEF
# Experiment: PER2::LUC luminescence relative to vehicle control (fold of vehicle); higher = higher PER2::LUC reporter signal
# Conditions: 10 µM
# In short: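 Each value gives PER2::LUC luminescence as fold of vehicle control, measured with the ONE-Glo luciferase assay system in mouse embryonic fibroblasts carrying the mPer2Luc reporter. Cells grown in DMEM with 10% FBS at 37 °C and 5% CO2 were seeded at ~3000 per well in 384-well plates. Library compounds were added at 10 μM 48 h later, and readings were taken 24 h and 30 h after treatment.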
SMILES,PER2::LUC luminescence (time after treatment 24 h),PER2::LUC luminescence (time after treatment 30 h)
C[C@@]1(F)[C@H](O)[C@@H](CO)O[C@H]1n1ccc(=O)[nH]c1=O,0.965,0.937
NC(=O)c1ncn([C@@H]2O[C@H](CO)[C@@H](O)[C@H]2O)c1N,1.32 and 0.733,1.18 and 0.988
Nc1nc(NC2CC2)c2ncn([C@H]3C=C[C@@H](CO)C3)c2n1,1.23 and 1.48,1.32 and 1.75
O=C(O)/C=C/c1ccc(O)c(O)c1/C(=C\c1ccc(O)c(O)c1)C(=O)O,1.15,1.02
C[C@@H](NC(=O)c1cc(C(=O)N[C@@H](Cc2ccccc2)[C@H](O)CNC2CC2)cc(N(C)S(C)(=O)=O)c1)c1ccccc1,1.01,1.09
C[C@@H]1O[C@@H](OC[C@H]2O[C@@H](OCCc3ccc(O)c(O)c3)[C@H](O)[C@@H](O[C@@H]3O[C@@H](C)[C@H](O)[C@@H](O)[C@H]3O)[C@@H]2OC(=O)/C=C/c2ccc(O)c(O)c2)[C@H](O)[C@H](O)[C@H]1O,1.09,0.982
Cc1ccccc1-n1c([C@H](C)Nc2nc(N)nc3nc[nH]c23)nc2cccc(C)c2c1=O,0.801,0.66
COc1cccc(-c2cc(=O)c3ccccc3o2)c1N,0.951,0.985
CCCCNc1ccc(C(=O)OCCOCCOCCOCCOCCOCCOCCOCCOCCOC)cc1,1.07,0.94
C=CC(C1=CC(=O)C(OC)=CC1=O)c1ccc(O)cc1 (configuration not stated),0.816,0.863
COc1ccc(-c2c(O)c3c(OC)c4c(cc3oc2=O)OC(C)(C)C=C4)cc1,1.5,1.46
CCO[C@H]1CN(C2CCC(O)(c3ccc4c(c3)OCO4)CC2)C[C@@H]1NC(=O)CNC(=O)c1cccc(C(F)(F)F)c1 (some centres not stated),0.97,0.88
Clc1ccc(Cn2c(CN3CCCC3)nc3ccccc32)cc1,1.06 and 0.848,0.924 and 0.834
O=C(O)CC1CCC(c2ccc(-c3ccc4nc(C(=O)NCc5ccc(OC(F)(F)F)cc5)cn4c3)cc2)CC1 (configuration not stated),1,1.1
COc1cc(O)c(C(=O)/C=C/c2ccccc2)c(OC)c1,0.907,0.937
COc1ccc(CNc2nc(NCc3ccc(OC)cc3)c3ncn(C(C)C)c3n2)cc1,0.991,1.22
Cc1onc(-c2ccccc2)c1C(=O)N1CCN(c2ccc([N+](=O)[O-])cc2Cl)CC1,0.896,1.04
COc1cc2c(cc1OC)[C@H]1[C@@H](C)c3ccc(OC)c(OC)c3CN1CC2,0.954,0.973
C=CC(C)(C)c1cc(/C=C\C(=O)c2ccc(O)cc2)c(OC)cc1O,0.553,0.862
N[C@@H](C(=O)N[C@@H]1C(=O)N2C(C(=O)O)=C(CSc3cn[nH]n3)CS[C@H]12)c1ccc(O)cc1,1,0.912
O=c1cc(-c2ccccc2)oc2cc(O)cc(O)c12,1.55 and 1.53,2.06 and 1.73

SMILES,PER2::LUC luminescence (time after treatment 24 h),PER2::LUC luminescence (time after treatment 30 h)
O=C1c2ccccc2C(=O)C1c1ccc(Br)cc1,0.477,0.974
CC(C)[C@H](NC(=O)CCCCCN1C(=O)C=CC1=O)C(=O)N[C@@H](CCCNC(N)=O)C(=O)Nc1ccc(COC(=O)Oc2ccc([N+](=O)[O-])cc2)cc1,0.958,1.07
O=C(c1ccc(OCCN2CCCCC2)cc1)c1c(-c2ccc(O)cc2)sc2cc(O)ccc12,0.35,0.69
O=C(O)c1ccc2nc(-c3cc(Cl)cc(Cl)c3)oc2c1,1.42,1.43
Cc1ccc2c(Nc3ccc(Cl)cc3)nccc2c1Nc1ncccc1-c1ncnc2nc[nH]c12,0.42,0.349
CC(C(=O)O)c1ccc(N2Cc3ccccc3C2=O)cc1 (configuration not stated),1.02,1.34
COc1ccc2oc(-c3ccccc3)c(OC)c(=O)c2c1,1.54,1.73
O=C(/C=C/c1ccc(O)c(O)c1)OCCc1ccccc1,0.173,0.361
Ic1cccc(/C=N/Nc2nc(N3CCOCC3)nc(N(c3ccccc3)c3ccccc3)n2)c1,1.3,1.15
C[C@@H](O)CCCCn1c(=O)c2c(ncn2C)n(C)c1=O,0.991,0.943
O=C(O)c1cccc(CN2C(=O)/C(=C(\c3ccccc3)c3ccc(Cl)cc3)c3ccccc32)c1,1.09,1.03
N#Cc1nccc(Oc2cccc(-c3ccc(CN)cc3)c2)n1,0.994,1.14
CC(=O)OC[C@@]1(O)C[C@@]23CC[C@@H]4c5ccoc5CC[C@@]4(C)[C@@H]2CC[C@@H]1C3,1.05,1.06
COc1cc(C(=O)O)cc(OC)c1O,1.06,1.08
COc1cc2nccc(Oc3ccc(NC(=O)Nc4ccc(F)cc4F)c(F)c3)c2cc1OC,0.785,0.689
COc1ccc(CNC(=O)Nc2ncc([N+](=O)[O-])s2)cc1,1.35,1.27
CC(C)NCC(O)COc1ccc(CC(N)=O)cc1 (configuration not stated),1.26,1.06
COc1ccc2c(c1)C[C@H](C(=O)Nc1ccc(-c3cn[nH]c3)cc1OCCN(C)C)CO2,0.472,0.452
O=C1OC(C=Cc2ccccc2)=NC1=Cc1cccnc1,1.03,1.05
CC[C@H]1OC(=O)C[C@@H](O)[C@H](C)[C@@H](O[C@@H]2O[C@H](C)[C@@H](O)[C@H](N(C)C)[C@H]2O)[C@@H](CCN2CCCCC2)C[C@@H](C)C(=O)/C=C/C(C)=C/[C@@H]1CN1CCCCC1,0.885,0.882
COc1cc(C(=O)O[C@H]2C[C@@H]3CC[C@]2(C)C3(C)C)ccc1O,1.15,1.19

SMILES,PER2::LUC luminescence (time after treatment 24 h),PER2::LUC luminescence (time after treatment 30 h)
CCC[C@@H]1C[C@@H](C(=O)N[C@@H]([C@H]2O[C@H](SC)[C@H](O)[C@@H](O)[C@H]2O)[C@@H](C)O)N(C)C1,0.932 and 0.965,0.909 and 0.803
COc1ccc2[nH]c([S+]([O-])Cc3ncc(C)c(OC)c3C)nc2n1 (configuration not stated),0.776,1.01
C/C1=C2N=C(/C=C3N=C(/C(C)=C4\[N-]C(C(CC(N)=O)C4(C)CCC(=O)NCC(C)OP(=O)([O-])OC4C(CO)OC(n5cnc6cc(C)c(C)cc65)C4O)C4(C)N=C1C(CCC(N)=O)C4(C)CC(N)=O)C(CCC(N)=O)C\3(C)C)C(CCC(N)=O)C/2(C)CC(N)=O.[CH3-].[Co+3] (configuration not stated),1.07,1.03
CC(C(=O)O)c1ccc(CC2CCCC2=O)cc1 (configuration not stated),0.779 and 1.02,1.36 and 1.08
CN1CCN(C2CCC(n3cc(-c4ccc(Oc5ccccc5)cc4)c4c(N)ncnc43)CC2)CC1 (configuration not stated),0.091,0.137
O=C(c1ccc(OCCCc2c[nH]cn2)cc1)C1CC1,1.09 and 1.51,1.33 and 1.29
C=CC(=O)c1ccc(CCCCCC)cc1,1.02,0.845
COC(=O)C(O)CCn1cnc2c(N)ncnc21 (configuration not stated),0.95,0.999
Oc1ccccc1NCc1ccccn1,0.921,1.05
COc1cnc(NS(=O)(=O)c2ccc(N)cc2)nc1,0.926,1
CC(=O)Nc1ccc(OC(=O)c2ccccc2O)cc1,0.934,1.02
O=C(Nc1ncc([N+](=O)[O-])s1)c1ccccc1O,1.45,1.73
COc1ccc(-c2cc(=O)c3c(OC)c(OC)c(OC)c(OC)c3o2)cc1OC,0.626,0.784
Clc1ccc(COC(Cn2ccnc2)c2ccc(Cl)cc2Cl)c(Cl)c1 (configuration not stated),1.04 and 0.591,1.29 and 1.01
CNC(=O)c1cc(Oc2ccc(NC(=O)Nc3ccc(Cl)c(C(F)(F)F)c3)cc2)ccn1,0.556 and 0.486,0.816 and 0.513
CC(=O)Oc1ccc(O)cc1,0.907,1.01
Oc1ccc(/C=C/c2cc(O)cc(O)c2)cc1,1.46,1.29
Oc1cc(O)cc(/C=C/c2ccc(O)c(O)c2)c1,1.15,1.09
CN(C/C=C/c1ccccc1)Cc1cccc2ccccc12,0.5,0.535
C#CCN(Cc1cc2c(=O)n(C)c(CN3CCN(C)CC3)nc2cc1Cl)c1ccc(C(=O)NCc2cccnc2)cc1,0.621,0.565
COc1ccc(-c2cc(=O)c3c(OC)c(OC)c(OC)c(OC)c3o2)cc1,0.944,1.03

SMILES,PER2::LUC luminescence (time after treatment 24 h),PER2::LUC luminescence (time after treatment 30 h)
CC1(C)C2CCC1(C(=O)O)C(=O)C2 (configuration not stated),0.998,0.954
CC(=O)O[C@H]1CC[C@]2(C)C3CC[C@@]4(C)[C@H](C5CC(C6OC6(C)C)OC5O)CC[C@]4(C)C3=CC[C@H]2C1(C)C (some centres not stated),1.14,1.08
COCCCOc1ccnc(C[S+]([O-])c2nc3ccccc3[nH]2)c1C (configuration not stated),1.15 and 1.39 and 1.44,1.12 and 1.68 and 1.47
Cc1ccc(O)cc1Nc1ccnc(Nc2cccc(C(N)=O)c2)n1,1.05,1.02
OCC1OC(O)CC(O)C1O (configuration not stated),1.15,0.973
CC(C)CC[C@@H](O)[C@](C)(O)[C@H]1CC[C@@]2(O)C3=CC(=O)[C@]4(O)C[C@@H](O)[C@@H](O)C[C@]4(C)[C@H]3[C@H](O)C[C@]12C,1.22,1.26
C/C1=C\CC(C)(C)/C=C/C(=O)/C(C)=C/CC1,1.08,1.06
CCN(CC)CCNC(=O)c1cc(S(C)(=O)=O)ccc1OC,0.984,0.88
O=c1c(O)c(-c2ccccc2O)oc2cc(O)cc(O)c12,0.983,0.996
Cc1cccc(/C=C/c2ccccc2)n1,1.35,1.16
Cc1ccc(O)c(N=Nc2ccccc2)n1,1.05,0.998
O=Nc1c(-c2c(O)[nH]c3ccccc23)[nH]c2ccccc12,1.72,2.02
NC1(C(=O)O)CCc2cc(P(=O)(O)O)ccc21 (racemic),1.03,1.01
CC(C)=CCC/C(C)=C/CC/C(C)=C/CC/C(C)=C/C(=O)O,1.07,0.976
C[C@H](CCC(=O)NCC(=O)NCCS(=O)(=O)O)[C@H]1CC[C@H]2[C@@H]3[C@H](O)C[C@@H]4C[C@H](O)CC[C@]4(C)[C@H]3C[C@H](O)[C@]12C,0.886,0.904
NC(=O)c1cccc(N)c1,1.1,1.01
C/C(=C\C(=O)Nc1ccccc1C(=O)O)c1ccc2ccccc2c1,1.53,1.46
C[Si](C)(C)CCOCn1ccc2c(-c3cn[nH]c3)ncnc21,1.11,1.03
